Source: PubChem BioAssay (EPA / NIEHS)
Active and inactive are the calls of the source. Rule for the calls: active = hit-call score of the fitted dose curve at least 0.9, where 1 is the maximum; inactive = score below 0.9.

Experiments:
[1] = Tanguay_ZF_120hpf_MORT: Oregon State University Tanguay Lab 120 Hour Post-fertilization zebrafish Assay for Mortality (AID 2284399)
How it was run: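 Mortality, recorded present/absent via brightfield imaging at 24 and 120 hpf, in 5D zebrafish embryos exposed statically from 6 hpf after pronase chorion removal. Exposure at 28C, 0.64% DMSO vehicle, DMSO baseline.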

[2] = Tanguay_ZF_120hpf_EDEM: Oregon State University Tanguay Lab 120 Hour Post-fertilization zebrafish Assay for Edema Malformation (AID 2284400)
How it was run: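 Edema recorded as a binary endpoint under brightfield at 120 hpf, excluding embryos that died. Exposure was static, sealed, 28C, from 6 hpf in dechorionated wild-type larvae, final DMSO 0.64%, DMSO as baseline.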

[3] = Tanguay_ZF_120hpf_MUSC: Oregon State University Tanguay Lab 120 Hour Post-fertilization zebrafish Assay for Muscle Malformation (AID 2284401)
Method: (§1) Tanguay_ZF_120hpf is a whole embryo, multiplexed endpoint assay using zebrafish larvae exposed for 120 hours post fertilization on a 96-well plate.Tanguay_ZF_120hpf_MUSC is one of one assay component(s) measured or calculated from the Tanguay_ZF_120hpf assay. It is designed to make measurements of zebrafish development as detected with brightfield microscopy of developing zebrafish embryos.Data from the assay component Tanguay_ZF_120hpf_MUSC was analyzed into 1 assay endpoints. This assay endpoint, Tanguay_ZF_120hpf_MUSC, was analyzed in the positive analysis fitting direction relative to DMSO as the negative control and baseline of activity. […]
(§2) Zebrafish husbandry: Tropical 5D wild-type adult zebrafish were housed in at an approximate density of 1000 per 100 gallon tank at the Sinnhuber Aquatic Research Laboratory, Oregon State University, Corvallis, OR. […] At 24 hpf, embryos were assessed for photomotor response using a custom photomotor response analysis tool (PRAT) and for developmental toxicity endpoints (MO24: mortality at 24 hpf, DP: developmental progression, SM: spontaneous movement, and NC: notochord distortion). At 120 hpf, locomotor activity was measured using Viewpoint Zebralab and assessed for 13 endpoints. […] If mortality occurred for an embryo (at either 24 or 120 hpf), the non-mortality endpoints were not measured.

[4] = Tanguay_ZF_120hpf_BRN: Oregon State University Tanguay Lab 120 Hour Post-fertilization zebrafish Assay for Brain Region Malformation (AID 2284402)
Method: as §1, with “plate.Tanguay_ZF_120hpf_BRN” for “plate.Tanguay_ZF_120hpf_MUSC”, “Tanguay_ZF_120hpf_BRN” for “Tanguay_ZF_120hpf_MUSC”, “Tanguay_ZF_120hpf_BRN,” for “Tanguay_ZF_120hpf_MUSC,”
as §2

[5] = Tanguay_ZF_120hpf_TCHR: Oregon State University Tanguay Lab 120 Hour Post-fertilization zebrafish Assay for Touch Responsive (AID 2284403)
How it was run: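 Binary touch-response calls are made at 120 hpf in 5D wild-type zebrafish larvae. These larvae were dechorionated with pronase and exposed singly from 6 hpf in sealed, dark plates at 28 °C with 0.64% DMSO final; dead embryos are excluded.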

[6] = Tanguay_ZF_120hpf_ANY: Oregon State University Tanguay Lab 120 Hour Post-fertilization zebrafish Assay for Any Mortality and Malformation (AID 2284404)
How it was run: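 Dechorionated Tropical 5D wild-type embryos, one per well from 6 hpf, static exposure in sealed, dark plates at 28C until 120 hpf, 0.64% DMSO final. Brightfield scoring of mortality and malformations as binary presence/absence, pooling 13 morphology endpoints.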

[7] = CCTE_Padilla_ZF_Score.Craniofacial: CCTE's 144 Hour Post-fertilization zebrafish Assay Score for Craniofacial Malformation, Padilla Lab (AID 2284405)
How it was run: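 Craniofacial defects were scored at 6 dpf by two blinded observers using stereomicroscopy. Exposure of wild-type embryos began at 6–8 hpf in sealed wells of 10% Hanks' solution at 26C, with chemical removed by rinsing at 5 dpf.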

[8] = CCTE_Padilla_ZF_Score.Edema: CCTE's 144 Hour Post-fertilization zebrafish Assay Score for Edema Malformation, Padilla Lab (AID 2284406)
Method: CCTE_Padilla_ZF_Phenotype_Score is a whole embryo, multiplexed assay using zebrafish ova exposed for 144 hours post fertilization on a 96-well plate.CCTE_Padilla_ZF_Score.Edema is one of one assay component(s) measured or calculated from the CCTE_Padilla_ZF_Phenotype_Score assay. It is designed to make measurements of zebrafish development as detected with brightfield microscopy of developing zebrafish embryos.Data from the assay component CCTE_Padilla_ZF_Score.Edema was analyzed into 1 assay endpoints. This assay endpoint, CCTE_Padilla_ZF_Score.Edema, was analyzed in the positive analysis fitting direction relative to DMSO as the negative control and baseline of activity. Using a type of viability reporter, gain-of-signal activity can be used to understand changes in developmentals as they relate to the whole embryo. To generalize the intended target to other relatable targets, this assay endpoint is annotated to the zebrafish development intended target family, where the subfamily is embryonic edema.
Zebrafish husbandry: Wild type adult zebrafish (Danio rerio; undefined outbred stock obtained from Aquatic Research Organisms, Hampton, NH, 03842) were housed in an AAALAC-approved animal facility at 28C with a 14:10 h light: dark cycle (lights on at 08:30 h). […]

[9] = CCTE_Padilla_ZF_Score.Spine: CCTE's 144 Hour Post-fertilization zebrafish Assay Score for Spine Malformation, Padilla Lab (AID 2284407)
How it was run: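 Spine malformation scored at 6 dpf by two independent blinded observers under stereomicroscope, after static sealed exposure from 6–8 hpf at 26C in Hanks' solution with rinse on 5 dpf. Positive-direction fit against DMSO control.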

[10] = CCTE_Padilla_ZF_Score.Swim_bladder: CCTE's 144 Hour Post-fertilization zebrafish Assay Score for Swim Bladder Malformation, Padilla Lab (AID 2284408)
How it was run: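 Swim bladder inflation scored at 6 dpf by two blinded observers under a stereo microscope. Exposure ran from 6–8 hpf in sealed wells of 10% Hanks' at 26C, with rinsing at 5 dpf; DMSO served as baseline.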

Measured: AC50

CCNS(=O)(=O)C(F)(F)C(F)(F)C(F)(F)C(F)(F)C(F)(F)C(F)(F)C(F)(F)C(F)(F)F
active: [2] 62.9 µM | [6] 62.1 µM | [8] 2.86 µM | [10] 3.57 µM
inactive: all other assays above
